The source of these data is ChEMBL document CHEMBL1961873, “Compounds: GSK PKIS; Assays: Nanosyn kinase panel” (2012).

For assay [1], the target named is T1, Mitogen-activated protein kinase 12 (Homo sapiens) (UniProt P53778).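 Note: values are averaged p38gamma kinase inhibition readings, compounds tested at 1 µM.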
T1 sequence (whole entry): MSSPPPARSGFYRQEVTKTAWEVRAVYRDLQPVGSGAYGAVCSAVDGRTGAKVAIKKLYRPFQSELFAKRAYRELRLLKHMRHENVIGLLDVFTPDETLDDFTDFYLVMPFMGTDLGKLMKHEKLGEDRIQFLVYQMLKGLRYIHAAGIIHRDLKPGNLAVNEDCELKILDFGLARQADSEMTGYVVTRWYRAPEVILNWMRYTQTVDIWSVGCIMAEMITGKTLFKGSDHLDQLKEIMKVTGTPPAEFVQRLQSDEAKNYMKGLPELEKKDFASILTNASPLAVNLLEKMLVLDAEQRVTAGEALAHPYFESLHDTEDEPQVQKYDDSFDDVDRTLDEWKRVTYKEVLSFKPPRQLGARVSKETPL
To be noted: at 1 µM.

Assay [2] concerns the target SRSF protein kinase 1 (Homo sapiens) (UniProt Q96SB4). To be noted: at 0.1 µM.
For assay [3] the target is unchanged. To be noted: at 1 µM.
The target of assay [4] is Phosphatidylinositol 4,5-bisphosphate 3-kinase catalytic subunit alpha isoform (Homo sapiens) (UniProt P42336). To be noted: at 0.1 µM.
Chain of Phosphatidylinositol 4,5-bisphosphate 3-kinase catalytic subunit alpha isoform (Homo sapiens) (P42336 whole entry, canonical isoform): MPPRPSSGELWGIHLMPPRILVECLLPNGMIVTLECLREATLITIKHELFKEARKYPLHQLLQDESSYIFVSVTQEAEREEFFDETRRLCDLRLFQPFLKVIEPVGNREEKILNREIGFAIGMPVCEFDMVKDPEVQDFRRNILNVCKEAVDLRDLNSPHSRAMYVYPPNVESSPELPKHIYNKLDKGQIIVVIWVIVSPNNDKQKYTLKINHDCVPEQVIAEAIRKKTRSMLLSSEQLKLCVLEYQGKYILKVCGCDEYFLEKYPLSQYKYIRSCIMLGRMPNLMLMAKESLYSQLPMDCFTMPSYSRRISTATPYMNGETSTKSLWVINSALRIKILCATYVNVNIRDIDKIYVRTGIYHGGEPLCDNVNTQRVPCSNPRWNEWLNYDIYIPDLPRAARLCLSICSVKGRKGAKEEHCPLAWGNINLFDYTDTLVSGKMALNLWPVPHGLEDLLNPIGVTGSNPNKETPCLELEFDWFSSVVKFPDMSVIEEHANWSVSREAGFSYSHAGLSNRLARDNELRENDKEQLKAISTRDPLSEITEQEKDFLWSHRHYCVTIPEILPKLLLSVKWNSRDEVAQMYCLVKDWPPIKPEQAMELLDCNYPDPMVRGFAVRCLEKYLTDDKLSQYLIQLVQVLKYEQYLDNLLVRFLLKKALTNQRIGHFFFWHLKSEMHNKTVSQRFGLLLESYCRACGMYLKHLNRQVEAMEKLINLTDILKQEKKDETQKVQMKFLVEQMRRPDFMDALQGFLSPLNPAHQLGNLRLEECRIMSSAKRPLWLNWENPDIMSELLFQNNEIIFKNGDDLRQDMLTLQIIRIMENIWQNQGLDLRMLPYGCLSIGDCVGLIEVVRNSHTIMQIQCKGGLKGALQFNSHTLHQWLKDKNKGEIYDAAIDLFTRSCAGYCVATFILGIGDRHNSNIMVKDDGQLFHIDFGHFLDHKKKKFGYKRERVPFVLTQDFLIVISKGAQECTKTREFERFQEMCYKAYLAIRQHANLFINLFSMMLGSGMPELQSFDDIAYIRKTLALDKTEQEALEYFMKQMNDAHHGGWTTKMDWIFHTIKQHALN
Assay [5] has the same target. The conditions noted are these: at 1 µM.
Assay [6] has as its target T2, Phosphatidylinositol 4,5-bisphosphate 3-kinase catalytic subunit delta isoform (Homo sapiens) (UniProt O00329).
T2 sequence (whole entry): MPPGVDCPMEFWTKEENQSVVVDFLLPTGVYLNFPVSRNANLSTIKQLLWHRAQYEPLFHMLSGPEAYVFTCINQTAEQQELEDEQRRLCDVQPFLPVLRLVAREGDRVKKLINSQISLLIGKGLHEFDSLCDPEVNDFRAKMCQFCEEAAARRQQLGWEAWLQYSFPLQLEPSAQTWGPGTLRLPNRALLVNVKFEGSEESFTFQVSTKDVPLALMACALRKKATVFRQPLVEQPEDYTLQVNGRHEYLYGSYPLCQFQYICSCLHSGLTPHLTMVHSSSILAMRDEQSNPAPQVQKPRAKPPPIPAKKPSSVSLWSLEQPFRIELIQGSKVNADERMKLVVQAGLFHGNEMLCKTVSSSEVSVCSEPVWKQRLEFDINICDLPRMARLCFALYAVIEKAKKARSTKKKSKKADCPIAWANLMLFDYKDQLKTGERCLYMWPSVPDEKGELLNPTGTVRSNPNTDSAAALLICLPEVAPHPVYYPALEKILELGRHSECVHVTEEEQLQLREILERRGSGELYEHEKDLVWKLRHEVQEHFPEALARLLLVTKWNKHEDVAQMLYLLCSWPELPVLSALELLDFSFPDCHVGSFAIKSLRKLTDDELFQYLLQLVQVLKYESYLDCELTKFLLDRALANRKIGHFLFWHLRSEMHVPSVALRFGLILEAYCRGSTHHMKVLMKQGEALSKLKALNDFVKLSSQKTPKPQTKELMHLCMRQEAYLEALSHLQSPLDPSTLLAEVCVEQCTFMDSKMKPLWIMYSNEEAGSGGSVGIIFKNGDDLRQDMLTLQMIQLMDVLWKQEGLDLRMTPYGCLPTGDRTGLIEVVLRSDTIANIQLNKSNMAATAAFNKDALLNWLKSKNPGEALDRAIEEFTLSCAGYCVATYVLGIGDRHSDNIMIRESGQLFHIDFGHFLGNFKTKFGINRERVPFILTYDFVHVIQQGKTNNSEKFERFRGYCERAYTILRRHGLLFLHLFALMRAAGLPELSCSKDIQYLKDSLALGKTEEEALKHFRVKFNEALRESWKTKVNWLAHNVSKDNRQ
The conditions noted are these: at 0.1 µM.

The target in assay [7] is T2, Phosphatidylinositol 4,5-bisphosphate 3-kinase catalytic subunit delta isoform (Homo sapiens). To be noted: at 1 µM.
Assay [8] concerns the target Phosphatidylinositol 4-kinase beta (Homo sapiens) (UniProt Q9UBF8). To be noted: at 0.1 µM.
Assay [9] shares this target. To be noted: at 1 µM.
In assay [10] the target is Sphingosine kinase 1 (Homo sapiens) (UniProt Q9NYA1). To be noted: at 0.1 µM.
Chain of Sphingosine kinase 1 (Homo sapiens) (Q9NYA1 whole entry): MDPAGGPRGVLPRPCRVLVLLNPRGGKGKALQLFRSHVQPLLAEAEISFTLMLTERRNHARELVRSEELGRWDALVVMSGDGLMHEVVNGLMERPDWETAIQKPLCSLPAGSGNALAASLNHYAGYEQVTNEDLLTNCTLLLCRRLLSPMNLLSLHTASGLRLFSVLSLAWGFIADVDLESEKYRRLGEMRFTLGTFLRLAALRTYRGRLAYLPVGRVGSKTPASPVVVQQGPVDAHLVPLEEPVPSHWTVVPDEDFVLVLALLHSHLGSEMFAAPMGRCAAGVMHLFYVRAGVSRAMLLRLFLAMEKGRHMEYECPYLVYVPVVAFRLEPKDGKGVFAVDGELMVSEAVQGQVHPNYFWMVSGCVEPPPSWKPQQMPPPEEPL
Assay [11] has the same target. To be noted: at 1 µM.
Assay [12] addresses T3, Sphingosine kinase 2 (Homo sapiens) (UniProt Q9NRA0).
T3 sequence (whole entry): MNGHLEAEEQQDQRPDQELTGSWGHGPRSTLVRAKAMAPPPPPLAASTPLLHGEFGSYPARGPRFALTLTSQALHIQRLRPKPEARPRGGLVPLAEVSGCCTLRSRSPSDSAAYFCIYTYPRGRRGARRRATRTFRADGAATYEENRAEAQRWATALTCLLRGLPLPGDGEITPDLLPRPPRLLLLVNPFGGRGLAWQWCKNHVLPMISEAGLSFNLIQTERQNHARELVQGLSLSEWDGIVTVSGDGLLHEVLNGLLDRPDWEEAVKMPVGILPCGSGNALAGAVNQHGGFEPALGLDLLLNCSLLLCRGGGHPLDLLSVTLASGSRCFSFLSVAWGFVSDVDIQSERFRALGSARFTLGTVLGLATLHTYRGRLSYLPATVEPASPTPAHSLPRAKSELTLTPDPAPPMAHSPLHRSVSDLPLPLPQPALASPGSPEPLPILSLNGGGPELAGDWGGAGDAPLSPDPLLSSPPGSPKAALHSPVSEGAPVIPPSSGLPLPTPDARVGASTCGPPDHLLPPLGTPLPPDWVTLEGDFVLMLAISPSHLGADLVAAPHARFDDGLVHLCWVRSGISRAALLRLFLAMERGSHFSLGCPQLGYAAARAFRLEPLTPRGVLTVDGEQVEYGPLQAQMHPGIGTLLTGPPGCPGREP
The conditions noted are these: at 0.1 µM.

Assay [13] addresses T3, Sphingosine kinase 2 (Homo sapiens). The conditions noted are these: at 1 µM.
The target in assay [14] is Casein kinase II subunit alpha (Homo sapiens) (UniProt P68400). To be noted: at 0.1 µM.
Chain of Casein kinase II subunit alpha (Homo sapiens) (P68400 whole entry, looked up): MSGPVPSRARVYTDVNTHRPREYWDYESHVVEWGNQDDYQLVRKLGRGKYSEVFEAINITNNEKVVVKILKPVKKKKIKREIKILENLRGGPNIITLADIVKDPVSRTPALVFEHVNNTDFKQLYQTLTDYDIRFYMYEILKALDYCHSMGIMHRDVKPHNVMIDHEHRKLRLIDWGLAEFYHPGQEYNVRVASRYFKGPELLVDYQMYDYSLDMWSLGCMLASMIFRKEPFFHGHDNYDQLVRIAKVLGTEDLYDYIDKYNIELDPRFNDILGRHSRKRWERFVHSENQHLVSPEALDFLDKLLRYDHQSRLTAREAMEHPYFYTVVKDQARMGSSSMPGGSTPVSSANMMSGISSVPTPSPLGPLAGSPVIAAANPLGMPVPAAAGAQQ
Assay [15] has the same target. The conditions noted are these: at 1 µM.
In assay [16] the target is T4, Inhibitor of nuclear factor kappa-B kinase subunit alpha (Homo sapiens) (UniProt O15111).
T4 sequence (whole entry): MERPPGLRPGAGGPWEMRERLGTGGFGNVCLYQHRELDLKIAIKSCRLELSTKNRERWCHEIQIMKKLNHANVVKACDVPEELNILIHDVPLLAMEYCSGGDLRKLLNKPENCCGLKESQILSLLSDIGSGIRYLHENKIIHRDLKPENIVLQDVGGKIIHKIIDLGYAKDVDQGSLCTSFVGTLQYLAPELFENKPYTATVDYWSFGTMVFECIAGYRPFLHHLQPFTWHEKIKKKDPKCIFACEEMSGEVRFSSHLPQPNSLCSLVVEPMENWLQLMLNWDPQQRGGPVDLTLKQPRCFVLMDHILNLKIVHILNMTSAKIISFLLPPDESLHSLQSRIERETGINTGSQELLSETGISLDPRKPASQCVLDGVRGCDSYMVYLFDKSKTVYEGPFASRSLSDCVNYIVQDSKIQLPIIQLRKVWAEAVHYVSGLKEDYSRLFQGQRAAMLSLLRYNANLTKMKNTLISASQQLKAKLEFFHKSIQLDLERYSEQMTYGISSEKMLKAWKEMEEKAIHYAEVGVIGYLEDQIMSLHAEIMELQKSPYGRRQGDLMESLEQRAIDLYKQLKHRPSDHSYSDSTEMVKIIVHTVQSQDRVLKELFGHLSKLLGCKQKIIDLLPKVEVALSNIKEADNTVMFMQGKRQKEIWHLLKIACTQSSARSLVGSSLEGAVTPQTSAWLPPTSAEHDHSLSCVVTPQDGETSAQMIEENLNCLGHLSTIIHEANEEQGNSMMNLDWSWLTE
The conditions noted are these: at 0.1 µM.

Assay [17] deals with T4, Inhibitor of nuclear factor kappa-B kinase subunit alpha (Homo sapiens). To be noted: at 1 µM.
Assay [18] deals with T5, Inhibitor of nuclear factor kappa-B kinase subunit beta (Homo sapiens) (UniProt O14920).
T5 sequence (whole entry): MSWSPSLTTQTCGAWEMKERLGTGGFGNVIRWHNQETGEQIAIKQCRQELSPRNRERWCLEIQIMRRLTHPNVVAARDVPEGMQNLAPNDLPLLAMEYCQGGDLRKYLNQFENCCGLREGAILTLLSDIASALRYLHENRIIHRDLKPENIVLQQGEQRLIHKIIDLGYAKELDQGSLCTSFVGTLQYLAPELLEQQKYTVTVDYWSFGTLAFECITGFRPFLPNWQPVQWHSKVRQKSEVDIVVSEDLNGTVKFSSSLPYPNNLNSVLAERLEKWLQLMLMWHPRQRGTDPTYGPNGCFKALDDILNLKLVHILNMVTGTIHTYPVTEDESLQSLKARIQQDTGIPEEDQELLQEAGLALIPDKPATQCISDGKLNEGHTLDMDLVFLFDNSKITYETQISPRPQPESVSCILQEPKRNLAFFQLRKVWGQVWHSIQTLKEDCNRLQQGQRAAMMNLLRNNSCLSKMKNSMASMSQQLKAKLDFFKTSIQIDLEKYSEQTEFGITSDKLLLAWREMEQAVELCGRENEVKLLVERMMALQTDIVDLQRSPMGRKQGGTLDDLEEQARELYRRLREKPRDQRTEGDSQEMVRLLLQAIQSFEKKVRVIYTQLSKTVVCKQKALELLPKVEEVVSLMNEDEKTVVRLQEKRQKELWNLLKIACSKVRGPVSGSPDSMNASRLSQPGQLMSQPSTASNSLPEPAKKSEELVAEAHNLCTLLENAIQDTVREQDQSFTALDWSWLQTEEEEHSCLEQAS
The conditions noted are these: at 0.1 µM.

Assay [19] deals with T5, Inhibitor of nuclear factor kappa-B kinase subunit beta (Homo sapiens). The conditions noted are these: at 1 µM.
Assay [20] concerns the target T6, Inhibitor of nuclear factor kappa-B kinase subunit epsilon (Homo sapiens) (UniProt Q14164).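 Note: mean inhibition of IKKε reported, from the GSK PKIS dataset.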
T6 sequence (whole entry): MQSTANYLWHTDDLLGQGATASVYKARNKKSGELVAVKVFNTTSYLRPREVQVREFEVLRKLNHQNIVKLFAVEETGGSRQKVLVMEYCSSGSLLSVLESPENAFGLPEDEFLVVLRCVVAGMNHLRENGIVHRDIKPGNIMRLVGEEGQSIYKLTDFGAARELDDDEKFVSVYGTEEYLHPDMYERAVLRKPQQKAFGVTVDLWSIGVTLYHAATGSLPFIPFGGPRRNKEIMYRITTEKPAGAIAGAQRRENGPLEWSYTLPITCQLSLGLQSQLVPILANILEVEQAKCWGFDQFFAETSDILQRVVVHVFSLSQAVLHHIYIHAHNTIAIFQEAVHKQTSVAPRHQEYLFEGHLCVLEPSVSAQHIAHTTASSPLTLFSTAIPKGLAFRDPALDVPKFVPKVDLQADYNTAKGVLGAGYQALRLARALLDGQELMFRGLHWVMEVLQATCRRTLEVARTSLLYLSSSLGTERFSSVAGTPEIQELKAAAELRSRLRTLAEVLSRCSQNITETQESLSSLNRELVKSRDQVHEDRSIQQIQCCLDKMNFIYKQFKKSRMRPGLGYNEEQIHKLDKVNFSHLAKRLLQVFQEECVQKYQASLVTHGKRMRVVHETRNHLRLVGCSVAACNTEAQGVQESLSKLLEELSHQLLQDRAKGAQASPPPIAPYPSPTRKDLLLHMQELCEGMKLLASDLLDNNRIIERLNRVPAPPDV
To be noted: at 0.1 µM.

“And” between values parts separate entries of the source, which are not always exact repeats. Identical values can stand only once.

Chain of SRSF protein kinase 1 (Homo sapiens) (Q96SB4 whole entry): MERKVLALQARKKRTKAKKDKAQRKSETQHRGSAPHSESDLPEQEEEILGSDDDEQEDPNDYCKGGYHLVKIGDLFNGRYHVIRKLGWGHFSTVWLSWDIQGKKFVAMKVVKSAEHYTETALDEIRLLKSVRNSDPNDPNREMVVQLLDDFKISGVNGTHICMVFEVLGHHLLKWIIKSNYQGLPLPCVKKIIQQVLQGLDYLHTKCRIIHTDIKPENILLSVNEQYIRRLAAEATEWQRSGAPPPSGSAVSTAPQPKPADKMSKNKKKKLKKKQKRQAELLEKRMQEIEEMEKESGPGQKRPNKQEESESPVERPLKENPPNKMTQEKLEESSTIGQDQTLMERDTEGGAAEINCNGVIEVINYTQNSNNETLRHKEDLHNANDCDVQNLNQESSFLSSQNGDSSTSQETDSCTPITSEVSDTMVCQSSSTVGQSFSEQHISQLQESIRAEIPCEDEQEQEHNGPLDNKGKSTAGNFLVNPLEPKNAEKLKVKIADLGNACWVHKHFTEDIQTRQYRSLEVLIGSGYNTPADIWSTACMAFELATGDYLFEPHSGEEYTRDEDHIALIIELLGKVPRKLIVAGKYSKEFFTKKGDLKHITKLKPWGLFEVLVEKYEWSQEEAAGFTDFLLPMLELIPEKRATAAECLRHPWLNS
Chain of Phosphatidylinositol 4-kinase beta (Homo sapiens) (Q9UBF8 2-816 limits assumed): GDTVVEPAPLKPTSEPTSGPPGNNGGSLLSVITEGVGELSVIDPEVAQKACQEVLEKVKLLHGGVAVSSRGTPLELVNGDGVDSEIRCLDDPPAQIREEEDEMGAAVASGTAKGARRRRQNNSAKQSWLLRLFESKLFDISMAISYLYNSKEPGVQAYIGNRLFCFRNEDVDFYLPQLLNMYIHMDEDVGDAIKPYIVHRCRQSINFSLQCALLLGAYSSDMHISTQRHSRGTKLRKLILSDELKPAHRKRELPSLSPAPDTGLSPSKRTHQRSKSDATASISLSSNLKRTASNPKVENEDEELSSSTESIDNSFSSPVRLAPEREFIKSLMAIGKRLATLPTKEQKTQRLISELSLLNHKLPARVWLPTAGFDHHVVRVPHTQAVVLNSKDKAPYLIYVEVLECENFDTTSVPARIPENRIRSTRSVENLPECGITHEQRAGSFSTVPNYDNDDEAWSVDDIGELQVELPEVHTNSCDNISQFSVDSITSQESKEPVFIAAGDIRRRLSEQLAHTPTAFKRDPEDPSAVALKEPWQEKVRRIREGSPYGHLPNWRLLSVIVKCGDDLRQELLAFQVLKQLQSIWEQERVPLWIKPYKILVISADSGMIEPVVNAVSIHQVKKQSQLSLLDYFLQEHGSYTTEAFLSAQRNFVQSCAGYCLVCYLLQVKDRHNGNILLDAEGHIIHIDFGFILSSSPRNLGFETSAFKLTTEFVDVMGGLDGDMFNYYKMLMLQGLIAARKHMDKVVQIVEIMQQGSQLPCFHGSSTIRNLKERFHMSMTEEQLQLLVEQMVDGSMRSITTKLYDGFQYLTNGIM

With `CN1CCN(Cc2ccc(-c3cc4ncnc(Nc5ccc(OCc6cccc(F)c6)c(Cl)c5)c4s3)o2)CC1`, the inhibition in assay [1] is 2.94% and 2.8%; in assay [2], -2.39% and -1.61%; in assay [3], -2.07% and 0.69%; in assay [4] it was 1.34% and 4.72%; in assay [5] it was 2.47% and 5.81%; in assay [6] it was 1.29% and 2.75%. In addition, the inhibition in assay [7] was 3.39% and 4.31%; in [8], 0.91%; in assay [9], 1.06%; in [10] it was 10.5% and 0.88%; in [11] it was 3.16% and -4.57%; in assay [12], 0.42% and -0.46%. Besides, the inhibition in assay [13] was 2.36% and -0.62%; in assay [14] it was 12.7% and 7.35%; in [15], 3.7% and 10.5%; in [16], 4.53% and 11.4%; in assay [17], 2.93% and 6.95%; in [18], 2.82% and 5.97%. The inhibition is 3.27% and 6.18% in assay [19]; 3.75% and 4.88% in assay [20].
On to `CS(=O)(=O)CCNCc1ccoc1-c1ccc2ncnc(Nc3ccc(OCc4ccccc4)cc3)c2c1`, for which the inhibition in [1] was 0.43%; in [2] it was -0.09%; in assay [3], -1.85%; in assay [4], 1.09%; in assay [5], 2.87%; in [6], 0.63%. The inhibition in assay [7] is 4.62%; in assay [8], 9.16%; in assay [9], -0.68%; in assay [10] it was 0.65%; in assay [11], 5.32%; in assay [12], 1.37%. Also, the inhibition in assay [13] was 1.07%; in assay [14] it was 2.14%; in assay [15] it was 1.94%; in assay [16], 1.95%; in assay [17], 8.23%; in assay [18], -1.24%. Moreover, the inhibition in assay [19] was 0.42%; in [20] it was -0.44%.
Regarding `CC1(C)CC(n2cnc(-c3ccc(F)cc3)c2-c2ccnc(N)n2)CC(C)(C)N1`, the inhibition was 2.44% in assay [1]; 0.72% in assay [2]; -1.12% in [3]; 4.34% in assay [4]; 4.5% in assay [5]; 5.71% in assay [6]. For the same compound, the inhibition is 6.91% in assay [7]; 0.64% in assay [8]; -1.54% in assay [9]; 1.98% in assay [10]; 10.6% in assay [11]; 3.82% in assay [12]. Further, the inhibition was -2.43% in [13]; 1.44% in assay [14]; 7.38% in [15]; 1.15% in [16]; 1.35% in assay [17]; -0.17% in [18]. Besides, the inhibition in assay [19] was -1.15%; in assay [20], 0.1%.
